PP1 inh: PP1-alpha phosphatase inhibitors, primary screen, counter-screen for PP5 inhibitor project, biochemical, fluorescence, OMFP substrate, single point. Serine/threonine-protein phosphatase PP1-alpha catalytic subunit (Homo sapiens), P62136. purified PP1alpha. inhibition, % at 6.7 µM. 0.9% of 320,000 active;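 active = inhibition above the mean inhibition of all tested compounds plus 3 SD, computed separately for each screening campaign, cut at about 15% in these data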
Target sequence (P62136 whole entry, looked up): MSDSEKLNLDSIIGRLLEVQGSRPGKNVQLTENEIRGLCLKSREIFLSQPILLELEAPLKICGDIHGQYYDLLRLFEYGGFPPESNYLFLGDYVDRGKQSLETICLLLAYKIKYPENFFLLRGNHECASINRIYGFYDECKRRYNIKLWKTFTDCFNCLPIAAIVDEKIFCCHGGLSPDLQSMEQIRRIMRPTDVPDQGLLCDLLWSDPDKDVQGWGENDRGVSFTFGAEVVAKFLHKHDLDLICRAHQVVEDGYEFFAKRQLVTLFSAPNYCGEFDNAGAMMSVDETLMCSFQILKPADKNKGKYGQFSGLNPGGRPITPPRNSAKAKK
IDE inh: human IDE inhibitors in live cells, primary screen, fluorescence polarization, HEK cells, FAbetaB substrate; 0.41% of 320,000 active; FAbetaB cleavage; inhibition, % at 5.59 µM;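 active = percent inhibition above the average of all tested compounds plus 3 SD, set per screening campaign, cut at about 16% in these data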;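 note: IDE supplied by intact live HEK cells; FP after avidin binding of uncleaved biotin substrate so inhibition keeps polarization high; 0% = DMSO wells and 100% = 60 µM reference IDE inhibitor Ii1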
Exocytosis inh: LAMP-1 surface exposure blockers, TALL-104 cells – cell-based, flow cytometry, MLPCN library, primary screen; inhibition, % at 10 µM; 0.66% of 360,000 active; TALL-104 LAMP-1 surface exposure; cells stimulated with thapsigargin and PMA;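 active = inhibition above about 55%, limit read from the data; inconclusive = no clear call, values can overlap the other calls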
SKKanGAS inh: S. pyogenes SKKanGAS growth inhibitors in kanamycin, primary screen, streptokinase expression inhibitor project, SKKanGAS strain, BacTiter-Glo luminescence | 6 h | inhibition, % at 7.5 µM | 1.3% of 300,000 active | AID 1662, 2009;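 active = mean replicate score, as percent of positive control median, at least 50; inconclusive = mean below 50 but one replicate at or above 50; inactive = mean and every replicate below 50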;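 note: strain carries kanamycin resistance gene driven by streptokinase promoter and grows in 40 µg/ml kanamycin; loss of luminescence reflects streptokinase promoter inhibition or plain growth inhibition; 0% = median of DMSO wells and 100% = positive control at its reference dose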
IDE cell activ: human IDE activators in live cells, primary screen, fluorescence polarization, HEK cells, FAbeta-B substrate; Insulin-degrading enzyme (Homo sapiens), P14735; FAbeta-B cleavage; 0% vehicle, 100% cell-free pure enzyme wells; activation, % at 5.96 µM; 0.073% of 340,000 active;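 active = activation above the mean of all tested compounds plus 3 SD, set per screening campaign, cut at about 17% in these data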
PP5 primary: PP5 phosphatase inhibitors, primary screen, biochemical, fluorescence; Serine/threonine-protein phosphatase 5 (Homo sapiens), P53041; purified PP5c, OMFP substrate fluorescence; inhibition, % at 6.7 µM; 0.18% of 320,000 active; AID 1987, 2009;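 active = inhibition above the campaign's mean inhibition across all tested compounds plus 3 SD, cut at about 9.5% in these data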;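 note: 0% = DMSO only and 100% = 100 µM cantharidin control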
* = called active by the depositor; ? = inconclusive; / = no result given. An excerpt weighted towards active compounds, which were near 2.8% of everything screened.

SMILES	PP1 inh	IDE inh	Exocytosis inh	SKKanGAS inh	IDE cell activ	PP5 primary
CC(C)Cn1c(O)c(N=NC(=O)c2cccc(S(=O)(=O)N3CCCCC3)c2)c2ccccc21	0.7	-2.7	0.3	53.5*	1.3	0.1
CCOc1ccccc1OCCCCCc1c(C)n[nH]c1C	4.2	2.2	-1.4	60.9*	-2.9	3.9
Cc1ccc(/C=C2/Sc3ccc(C(=O)N4CCN(C)CC4)cc3NC2=O)cc1	1.9	3.9	52.5	53.7*	0.0	0.7
Cc1c(C(=O)Nc2cc(F)ccc2F)sc2nc3n(c(=O)c12)CCCCC3	-3.0	-4.8	-2.4	4.9	5.2	-1.1
O=C(c1ccc(-c2cccc(Cl)c2)o1)N1CCN(c2ccc([N+](=O)[O-])cc2)CC1	0.4	11.9	1.5	4.8	-1.4	2.5
Cc1cc(-c2nnc3n2N=C(c2ccccc2)CS3)n[nH]1	-3.1	9.2	-4.7	10.0	5.3	-2.1
Cc1nn(-c2ccccc2)c2sc(C(=O)N3CCc4ccccc4C3)cc12	/	/	-4.3	54.6*	4.9	/
CN(Cc1c(F)cccc1Cl)C(=O)c1cnc2ccccc2n1	0.2	2.0	-12.4	1.3	-2.8	0.0
CCc1ccc([C@@H]2CC=C(C(=O)O)[C@H](c3cccc(Cl)c3)N2S(=O)(=O)c2ccc(C)cc2)cc1	15.9*	-0.7	-3.7	/	-4.3	3.1
Cc1ccc(C(=O)C2=C(O)C(=O)N(Cc3cccnc3)C2c2ccc(OC(C)C)cc2)o1 (centres undefined)	19.9*	-2.9	1.2	10.8	1.9	-0.5
O=S(=O)(Nc1cccc2cccnc12)c1ccccc1	4.0	9.6	0.6	?	4.1	0.1
O=S(=O)(Nc1c(F)cccc1F)c1ccc(Cl)nc1	-4.1	-4.9	-4.9	-12.0	5.0	-1.1
Fc1ccc2nc(Nc3nc4cc5c(cc4s3)OCO5)sc2c1	8.1	-0.8	3.4	60.0*	2.8	-1.4
CCC1Sc2ccc(S(=O)(=O)CCC(=O)Nc3cc(C)ccn3)cc2NC1=O (centres undefined)	3.9	-0.1	1.1	3.2	-1.3	1.3
COc1cccc(CNc2ccc3c(c2)ncn3C(C)C)c1OC	0.7	-9.8	-1.1	-1.9	20.0*	0.2
S=c1[nH]nc(-c2cccs2)n1/N=C/c1c(Cl)cccc1Cl	3.0	4.0	2.5	62.6*	-1.5	-0.2
COc1ccc(N=c2ssnc2Cl)cc1	1.6	3.7	1.8	6.4	-6.9	2.0
COc1cccc(C2C(C(=O)c3cc4ccccc4o3)=C(O)C(=O)N2c2cc(C)on2)c1OC (centres undefined)	15.2*	-0.3	-4.6	18.8	7.7	1.4
COc1cc([N+](=O)[O-])cc(/C=N/NC(=O)c2ccc(C)nc2)c1O	24.3*	-0.9	-0.8	82.1*	1.4	4.8
CC(C)Oc1ccc2ccccc2c1CNC[C@H]1O[C@@H](n2cnc(C(N)=O)n2)[C@H](O)[C@@H]1O	/	/	1.5	/	3.7	/
O=c1c(O)c(-c2cccs2)oc2ccccc12	-6.1	-18.0	-1.4	75.8*	-85.0	-1.2
CCc1sc(N(C(=O)Cc2ccccc2)c2cccc(F)c2)nc1-c1ccc(C)cc1	-4.2	-0.4	5.1	59.4*	2.0	-0.6
N#CC(C#N)=C1C=C2C=C(N3CCCCCC3)CCC2CC1 (centres undefined)	/	/	46.8	-6.0	46.9*	/
O=C(Nc1nnc(C2=COCCO2)o1)c1cccc(C(F)(F)F)c1	9.8	-6.2	-3.4	56.2*	-1.2	0.3
CCN(CC)C(=O)CSc1ncnc2sccc12	0.4	4.4	-1.8	-2.1	-2.6	2.5
O=C(Nc1ccc(-c2csc(Nc3ccccc3)n2)cc1)c1cccc(C(F)(F)F)c1	-4.5	-1.5	10.9	64.6*	-1.7	4.8
